Laboratory results taken from PubChem BioAssay (NCI).
Compounds without any hit were thinned out: in the full panel of roughly 79,000, 15% have a hit. The source made the active and inactive calls. No stated cut-off is given here; in the data, active means growth inhibition above about 70%; inactive means the rest.

Assays:
[1] = NCI Yeast Anticancer Drug Screen. Data for the rad50 strain (AID 155);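 further: 0% = growth of vehicle-only cultures of the same strain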; details: S. cerevisiae rad50 strain growth inhibition, stronger effect = higher value
Procedure, shortened: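 Readout: growth inhibition relative to vehicle-treated cultures. Compound exposure was carried out in a genetically defined yeast strain deficient in DNA damage repair.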

[2] = NCI Yeast Anticancer Drug Screen. Data for the mec2-1 strain (AID 157); details: S. cerevisiae mec2-1 strain, stronger effect = higher value
Procedure, shortened: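 Vehicle-treated cultures served as reference for growth inhibition of compound-exposed mec2-1 yeast.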

[3] = NCI Yeast Anticancer Drug Screen. Data for the sgs1 mgt1 strain (AID 161);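 further: 0% = growth of cultures given vehicle only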; details: S. cerevisiae sgs1 mgt1 strain, stronger effect = higher value
Procedure, shortened: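 Test agents were incubated with a DNA-repair-mutant yeast strain. Growth was then read and compared against vehicle-treated controls.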

[4] = NCI Yeast Anticancer Drug Screen. Data for the cln2 rad14 strain (AID 165);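 further: 0% = growth equal to vehicle treated cultures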; details: S. cerevisiae cln2 rad14 strain, stronger effect = higher value
Procedure, shortened: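 Each compound was tested on cln2 rad14 yeast. Inhibition of growth was calculated against vehicle-exposed controls.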

[5] = NCI Yeast Anticancer Drug Screen. Data for the bub3 strain (AID 167); details: S. cerevisiae bub3 mutant strain, stronger effect = higher value
Procedure, shortened: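 Readout: yeast growth inhibition, expressed relative to vehicle-only wells. The test organism is a mutant strain from a panel with lesions in DNA repair or checkpoint genes.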

[6] = NCI Yeast Anticancer Drug Screen. Data for the mlh1 rad18 strain (AID 175); details: S. cerevisiae mlh1 rad18 strain growth inhibition, stronger effect = higher value
Procedure, shortened: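 Vehicle-treated cultures served as the reference for growth inhibition in a yeast strain carrying DNA damage repair alterations exposed to each compound.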

[7] = at 5.0 µM (retest, dose inferred, filed as 0.5)
[8] = at 50.0 µM (retest, dose inferred, filed as 5.0)

Measured: growth inhibition

CCC[CH2][Sn]([CH2]CCC)([O]C(=O)c1cc(F)ccc1F)[O]C(=O)c1cc(F)ccc1F
inactive: [1]; [7] 42% | [1]; [8] 42% | [2]; [7] 25% | [2]; [8] 25% | [3]; [7] 33% | [3]; [8] 33% | [4]; [7] 13% | [4]; [8] 13% | [5]; [7] 22% | [5]; [8] 22% | [6]; [7] 20% | [6]; [8] 20%
active: [1]; at 50.0 µM 84.1% | [2]; at 50.0 µM 83.6% | [3]; at 50.0 µM 73.1% | [4]; at 50.0 µM 70.4% | [5]; at 50.0 µM 79.2% | [6]; at 50.0 µM 78.2%

O=C(n1c2ccccc2c2n[nH]c(=S)nc21)C(F)(F)F
inactive: [1]; [7] 1% | [1]; [8] -6% | [2]; [7] 0% | [2]; [8] -2% | [2]; at 50.0 µM 39.1% | [3]; [7] -3% | [3]; [8] -2% | [4]; [7] -2% | [4]; [8] -2% | [4]; at 50.0 µM 25.3% | [5]; [7] 3% | [5]; [8] -1% | [5]; at 50.0 µM 52.8% | [6]; [7] -5% | [6]; [8] 0%
active: [1]; at 50.0 µM 82.7% | [3]; at 50.0 µM 83.5% | [6]; at 50.0 µM 89.3%

CC(=O)Oc1cc(OC(C)=O)c2cc(Br)ccc2c1OC(C)=O
inactive: [1]; [7] -5% | [1]; [8] 63% | [2]; [7] 3% | [2]; [8] 47% | [3]; [7] -19% | [3]; [8] 67% | [3]; at 50.0 µM 62.8% | [4]; [7] 0% | [4]; [8] 37% | [5]; [7] 0% | [5]; [8] 65% | [6]; [7] 5% | [6]; [8] 69%
active: [1]; at 50.0 µM 87.5% | [2]; at 50.0 µM 72.8% | [4]; at 50.0 µM 70.2% | [5]; at 50.0 µM 94.1% | [6]; at 50.0 µM 90.7%

CC(C)N(CCOc1ccc(/C=C/c2ccccc2)cc1)C(C)C
active: [5]; at 50.0 µM 75.8%
inactive: [1]; [7] 4% | [1]; [8] 1% | [1]; at 50.0 µM 12.1% | [2]; [7] 4% | [2]; [8] 1% | [2]; at 50.0 µM -1.45% | [3]; [7] 8% | [3]; [8] 2% | [3]; at 50.0 µM 55.9% | [4]; [7] 6% | [4]; [8] 2% | [4]; at 50.0 µM 8.5% | [5]; [7] 4% | [5]; [8] -3% | [6]; [7] 6% | [6]; [8] 4% | [6]; at 50.0 µM 9.3%

Cc1ccc(Cc2nc(=S)[nH][nH]2)cc1
inactive: [1]; [7] 20% | [1]; [8] 19% | [1]; at 50.0 µM 1.6% | [2]; [7] -3% | [2]; [8] 6% | [2]; at 50.0 µM -38.5% | [3]; [7] -3% | [3]; [8] 9% | [3]; at 50.0 µM -2.75% | [4]; [7] 1% | [4]; [8] 1% | [4]; at 50.0 µM -9.2% | [5]; [7] 8% | [5]; [8] 19% | [5]; at 50.0 µM -6.3% | [6]; [7] 14% | [6]; [8] 21% | [6]; at 50.0 µM -34.8%

CCCCN1CCN(c2ccc([N+](=O)[O-])c3no[n+]([O-])c23)CC1
inactive: [4]; [7] 43% | [5]; [7] 58%
active: [1]; [7] 97% | [1]; [8] 99% | [1]; at 50.0 µM 90.5% | [2]; [7] 94% | [2]; [8] 99% | [2]; at 50.0 µM 93.2% | [3]; [7] 90% | [3]; [8] 99% | [3]; at 50.0 µM 90.2% | [4]; [8] 98% | [4]; at 50.0 µM 88.2% | [5]; [8] 98% | [5]; at 50.0 µM 91.2% | [6]; [7] 96% | [6]; [8] 99% | [6]; at 50.0 µM 90.5%

FC(F)(F)c1nc(Cl)nc2nc[nH]c12
inactive: [1]; [7] 3% | [1]; [8] -9% | [1]; at 50.0 µM 26.4% | [2]; [7] -7% | [2]; [8] -2% | [2]; at 50.0 µM 6.1% | [3]; [7] -3% | [3]; [8] -10% | [3]; at 50.0 µM -31.4% | [4]; [7] -3% | [4]; [8] 0% | [4]; at 50.0 µM 17.4% | [5]; [7] -1% | [5]; [8] 4% | [5]; at 50.0 µM -21.7% | [6]; [7] 0% | [6]; [8] -8% | [6]; at 50.0 µM -4.75%

NC1CCCCC1N.O=C([O-])c1ccc(N=Nc2cccc([N+](=O)[O-])c2)cc1O.O=C([O-])c1ccc(N=Nc2cccc([N+](=O)[O-])c2)cc1O.[Pt+4]
inactive: [1]; [7] 15% | [1]; [8] 23% | [1]; at 50.0 µM -2.95% | [2]; [7] 18% | [2]; [8] 36% | [2]; at 50.0 µM -2.45% | [3]; [7] -20% | [3]; [8] 36% | [3]; at 50.0 µM 3% | [4]; [7] -8% | [4]; [8] 20% | [4]; at 50.0 µM -18.6% | [5]; [7] 28% | [5]; [8] 45% | [5]; at 50.0 µM -19.4% | [6]; [7] 25% | [6]; [8] 34% | [6]; at 50.0 µM 6.8%

COc1cc2c(c(C3C(=O)N(C)c4ccc(Br)cc43)c1OC)OCO2 (configuration not stated)
inactive: [1]; [7] 3% | [1]; [8] 3% | [1]; at 50.0 µM 4.3% | [2]; [7] 2% | [2]; [8] 4% | [2]; at 50.0 µM 12.7% | [3]; [7] -1% | [3]; [8] 10% | [3]; at 50.0 µM 11.3% | [4]; [7] 5% | [4]; [8] 12% | [4]; at 50.0 µM -3.8% | [5]; [7] 4% | [5]; [8] -1% | [5]; at 50.0 µM -1.85% | [6]; [7] 4% | [6]; [8] 10% | [6]; at 50.0 µM 8.55%
